A selection: hits, their analogues and other compounds. The true share with any hit is near 19%.
HT1080NT lethal = qHTS for induction of synthetic lethality in tumor cells producing 2HG: qHTS for the HT-1080-NT fibrosarcoma cell line; Potency, µM (highest dose often 46.1 µM), actives largely listed as cytotoxic; HT-1080-NT fibrosarcoma viability, CellTiter-Glo ATP luminescence, 48 h; AID 686970, 2013; hit rate 1.6% among 360,000;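 further: NT is the 2HG producing partner of a matched IDH1 knockdown line; nearly all actives have a fitted effect of over 55% in size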
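Fibrosarcoma NT cells, 750 per well in 5% FBS RPMI, were exposed to compound for 48 hours. Viability: CellTiter-Glo luminescence.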
HT1080 IDH1KD tx = qHTS for induction of synthetic lethality in tumor cells producing 2HG: qHTS for the HT-1080-IDH1KD cell line; HT-1080 IDH1 knockdown viability, ATP luminescence, 48 h; Potency, µM (doses to about 46.1 µM), usual class: cytotoxic; hit rate 2% among 360,000; AID 686971, 2013
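Luminescent ATP read-out (CellTiter-Glo, 10 min at room temperature) after 48 h compound exposure at 37 °C gave viability of IDH1-knockdown HT-1080 cells. Activity was normalised to DMSO and cell-free wells, then fitted as concentration-response curves.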
KB-3-1 tox = qHTS assay for MDR1-selective chemotherapeutics: Primary screen using the parental adenocarcinoma cell KB-3-1; KB-3-1 viability, CellTiter-Glo ATP luminescence, 72 h; Potency, µM (titrated, usually from 46.1 µM), usual class: cytotoxic; hit rate 1.4% among 400,000; further: nearly all actives have a fitted effect of over 60% in size
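72 h, 37 °C compound treatment of KB-3-1 parental cells; CellTiter-Glo added, 10 min, luminescence read. Data corrected against DMSO-only plates and normalized before curve fitting.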
DT40 TDP1 CPT = qHTS for Inhibitors of human tyrosyl-DNA phosphodiesterase 1 (TDP1): qHTS in cells in presence of CPT | chicken DT40 Tdp1-/-;hTDP1 cells + 20 nM CPT, ATP luminescence, 48 h | Potency, µM (doses to about 46.2 µM), usual class: inhibitors | hit rate 12% among 420,000 | AID 686979, 2013; further: nearly all actives have a fitted effect of over 55% in size
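Chicken DT40 Tdp1-/- cells complemented with human TDP1, 400 cells/well, exposed to compounds plus 20 nM camptothecin for at least 48 h at 37 C; viability read as ATP content by CellTiter-Glo luminescence.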
DT40 TDP1 no CPT = qHTS for Inhibitors of human tyrosyl-DNA phosphodiesterase 1 (TDP1): qHTS in cells in absence of CPT. DT40 Tdp1-/- hTDP1 cells, no CPT, ATP luminescence, 48 h. Potency, µM (highest dose often 46.2 µM), hits mostly inhibitors. hit rate 15% among 420,000; further: nearly all actives have a fitted effect of over 55% in size
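A cellular qHTS used chicken DT40 cells lacking endogenous Tdp1 but carrying stably transfected human TDP1. Compounds were applied without camptothecin, and cell growth kinetics were judged by ATP-dependent luminescence after ≥48 hr.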
KB-V1 MDR tox = qHTS assay for MDR1-selective chemotherapeutics: Primary screen using the drug-selected MDR subline cells KB-V1; hit rate 3.4% among 400,000; Potency, µM (highest dose often 46.1 µM), hits mostly cytotoxic; KB-V1 MDR cells viability, CellTiter-Glo, 72 h; further: nearly all actives have a fitted effect of over 60% in size
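KB-V1 MDR subline cells in DMEM (phenol-red free, 10% FBS) exposed to compounds in qHTS concentration series for 72 h at 37 degrees C. Viability read by CellTiter-Glo luminescence; concentration-effect curves fitted after normalization and correction.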
Hits are given with their value; – = inactive; ? = inconclusive; · = no result shown; [ ] = dose if it differs, or a comment. The call rests on the fitted dose curve; in most records, active means well fitted curve in the direction sought with a large enough effect; inconclusive means small, poorly fitted or top-dose-only effect, or another doubt; inactive means no such curve, though single readings can be large; an effect the other way counts as inactive or inconclusive.

SMILES	HT1080NT lethal	HT1080 IDH1KD tx	KB-3-1 tox	DT40 TDP1 CPT	DT40 TDP1 no CPT	KB-V1 MDR tox
CCCCOc1ccc(S(=O)(=O)NC(=O)C2(C)CCN2C(=O)c2cccc(F)c2)cc1 (stereo unspecified)	–	–	–	–	–	–
CCOc1ccc(CNc2ncc(-c3ccccc3)n2C)cc1	–	–	–	–	?	–
Cc1ccc(NC(=O)CN2CCSc3ccc(S(=O)(=O)N4CCCC4)cc32)cc1C	·	·	?	·	·	10.3µM
COc1cc(-c2cc(C(=O)Nc3ccc(N4CCOCC4)cc3)c3ccccc3n2)cc(OC)c1OC	–	–	–	2.6µM	1.8µM	–
C(=C\c1ccnc2ccccc12)/c1ccc(N2CCN(c3ccc(/C=C/c4ccnc5ccccc45)cc3)CC2)cc1	·	·	?	5µM	6.3µM	–
CN1C(=O)c2c(sc3c2CC(C)(C)SC3)N2CCN=C12	–	–	–	20.6µM	20.6µM	?
O=C(NCc1ccc(F)cc1)C1CCC(CNS(=O)(=O)c2cccs2)CC1 (stereo unspecified)	–	–	–	–	–	?
CCOC(=O)C1=C(C)NC(C)=C(C(=O)OCC)C1c1ccncc1	–	–	?	?	?	–
C=CCn1c(SCC(=O)c2[nH]c(C)c(C(=O)OC)c2C)nc2scc(-c3ccc(OC)c(OC)c3)c2c1=O	–	–	4.1µM	16µM	8.2µM	6.5µM
COc1ccc(-c2nc3ccccc3n3c(-c4cccc(C)c4)c4c(=O)n(C)c(=O)n(C)c4c23)cc1OC	·	·	?	16.4µM	18.4µM	–
O=C(OCc1ccccc1)N1CCCC2CC1c1ccccc12 (stereo unspecified)	–	–	–	–	?	–
COC(=O)c1ccc2nc(-c3ccc(F)cc3)c(CC3CCCCC3)n2c1	–	–	–	26µM	21µM	?
CC(=O)Nc1ccc(S(=O)(=O)Nc2nc3ccccc3s2)cc1	–	–	–	–	–	–
COc1ccc(C2/C=C\CN(S(=O)(=O)c3cccc4cccnc34)CC(=O)N2Cc2ccc(F)cc2)cc1 (stereo unspecified)	–	–	–	?	?	–
O=C1CC[C@H](OCc2ccccc2)CCN1[C@H](CSc1ccccc1)Cc1ccccc1	–	–	–	–	?	?
O=C(COc1coc(CN2CCc3ccccc3C2)cc1=O)Nc1ccccc1F	–	–	–	–	–	–
O=C(Nc1nc(=O)n(C(=O)C2CC2)s1)c1ccccc1	–	–	–	21µM	23µM	–
Cc1cccc(NC(=O)CCCCCn2c(=O)[nH]c3ccsc3c2=O)c1	·	·	–	–	?	–
Cc1ccc(NC(=O)Nc2cn(C)c(=O)c3ccccc23)c(Cl)c1	·	·	–	?	?	–
COc1cccc(CN2CCC3(CCC(CNC(=O)c4ccccc4)O3)CC2)c1 (stereo unspecified)	·	·	·	–[9.04 µM]	–	·
Nc1c(N(Cc2ccccc2)C(=O)COc2ccc([N+](=O)[O-])cc2)c(=O)[nH]c(=O)n1Cc1ccccc1	?	?	?	5.8µM	?	–
N#CCCN1CCC(NC(=O)OCc2ccccc2)CCC1=O (stereo unspecified)	–	–	–	–	–	?
Cc1cc(C)n(-c2nc(NCCC(C)C)c3c4c(sc3n2)COC(C)(C)C4)n1	–	–	–	9.2µM	16.4µM	2.31µM

Bioassay records deposited in PubChem BioAssay by National Center for Advancing Translational Sciences (NCATS).
